This note sets out measurements from PubChem BioAssay (Tox21).

“And” between values parts separate entries of the source, which are not always exact repeats. Equal entries are not always repeated. Inconclusive results are not listed. The source made the active and inactive calls. Unless noted, the call rests on the fitted dose curve; in most records, active means well fitted curve in the direction sought with a large enough effect in the repeat runs; inconclusive means weak or mixed curves; inactive means no such curve, though single readings can be large; an effect the other way counts as inactive or inconclusive.

Assay [1] can be described thus: qHTS assay to identify small molecule agonists of the estrogen receptor alpha (ER-alpha) signaling pathway in the presence of an antagonist - cell viability counter screen (AID 1259386).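 Further: series mostly up to about 92 µM; cells exposed to compounds for 22 h at 37 °C before the viability read; nearly all actives have a fitted effect of over 30% in size.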 The essentials:
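Cells are starved of estrogens for 5 days in charcoal-stripped serum, seeded for 24hr and co-treated with ICI-182,780 (10.0nM final) and test compounds. After 22hr at 37C, viability is read as CellTiter-Fluor fluorescence.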
For orientation: Quantitative high-throughput screening tests each substance at several concentrations.

Assay [2] concerns the target Progesterone receptor (Homo sapiens) (UniProt P06401). The assay is described as follows: qHTS assay to identify small molecule agonists of the progesterone receptor (PR) signaling pathway (AID 1346784; calls by dose curve; further: nearly all actives have a fitted effect of over 30% in size; further: potency means the concentration at half of the fitted maximal effect). In a few lines:
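Fluorescence from LiveBLAzer B/G FRET substrate cleavage (2 hr, RT) reported PR activation in PR-UAS-bla HEK 293T cells treated 16 hr at 37C/5% CO2 with compounds; medium contained 2% charcoal-stripped FBS.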

A short description of assay [3]: qHTS assay to identify small molecule agonists of the progesterone receptor (PR) signaling pathway - cell viability counter screen (AID 1346799; calls by dose curve; further: nearly all actives have a fitted effect of over 45% in size). The essentials: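 In parallel with the beta-lactamase readout, cytotoxicity toward PR-UAS-bla HEK293T cells was measured by CellTiter-Glo luminescence following 16 hr compound incubation in 2% charcoal-stripped FBS medium.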

Assay [4] is described as follows: qHTS assay to identify small molecule antagonists of the TGF-beta/Smad signaling pathway - cell viability counter screen (AID 1346824). Further: nearly all actives have a fitted effect of over 50% in size. The essentials: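 Cytotoxicity counter-screen run in the same wells as the beta-lactamase Smad reporter read: CellTiter-Glo luminescence after 30 min at room temperature. HEK 293T SBE-bla cells had 5 hr compound exposure at 37 C with TGF-beta1 (0.25 ng/mL stock).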

The nature of assay [5]: qHTS assay to identify small molecule agonists of the TGF-beta/Smad signaling pathway (AID 1346859; active means well fitted activation curve with a large enough effect in the signal ratio in the repeat runs, not every such curve was filed as active; the % refers to the signal ratio; further: series mostly up to about 77 µM). In a few lines:
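After overnight seeding, SBE-bla HEK 293T cells are dosed with compounds in DMSO and kept 5 hr at 37 C, 5% CO2. LiveBLAzer-type FRET substrate is then applied for 2 hr at room temperature.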

Assay [6] deals with Thyrotropin-releasing hormone receptor (Homo sapiens) (UniProt P34981). The assay is described as follows: qHTS assay to identify small molecule antagonists of the thyrotropin-releasing hormone receptor (TRHR) signaling pathway (AID 1346877; active means well fitted inhibition curve with a large enough effect in the repeat runs, not every such curve was filed as active; further: series mostly up to about 51 µM). The essentials: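 Cells (TRHR-HEK293) are plated and kept 18 h at 37 °C/5% CO2. A calcium-sensitive dye is added for 2 h, compound follows for 5 min at room temperature, and TRH is then given at 1 nM final.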

Assay [7] in a line: Human pregnane X receptor (PXR) small molecule agonists, qHTS cell viability counter screen (AID 1346977). Further: nearly all actives have a fitted effect of over 50% in size. In a few lines: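 Viability counter screen: CellTiter-Fluor signal in PXR-Luc HepG2 cells, 24hr compound exposure, 37C, 5% CO2.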
Assay [8] can be described thus: Caspase-3/7 induction in HepG2 cells by small molecules, qHTS assay (AID 1346978). Further: nearly all actives have a fitted effect of over 15% in size. The essentials: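 Caspase-3/7 induction was measured by Caspase-Glo 3/7 luminescence (30 min, room temperature) after a 17 hr compound exposure of wild-type HepG2 cells seeded at 2,000 per well and pre-incubated 5 hr.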
Assay [9] can be described thus: Caspase-3/7 induction in CHO-K1 cells by small molecules, qHTS cell viability counter screen (AID 1346979). Further: nearly all actives have a fitted effect of over 35% in size. In a few lines:
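Viability readout by fluorescence (CellTiter-Fluor) on wild-type CHO-K1 cells exposed for 16hr at 37C and 5% CO2 to compounds delivered in DMSO; reagent incubated 1hr before reading.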

A short description of assay [10]: Caspase-3/7 induction in CHO-K1 cells by small molecules, qHTS assay (AID 1346980). Further: nearly all actives have a fitted effect of over 15% in size. In a few lines:
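Luminescent Caspase-Glo 3/7 read (30min, room temperature) quantified apoptosis induction. Cells were wild-type CHO-K1, treated with compound for 17hr at 37 C and 5% CO2.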

The nature of assay [11]: Caspase-3/7 induction in HepG2 cells by small molecules, qHTS cell viability counter screen (AID 1346981). Further: series mostly up to about 92 µM; nearly all actives have a fitted effect of over 30% in size. The essentials:
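Steps: seed 2,000 HepG2 cells per well; incubate 5 hr at 37 C; pin-add compounds in DMSO; incubate 16 hr; add CellTiter-Fluor; after 1 hr at 37 C and 5% CO2, read fluorescence.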

Assay [12] addresses Nuclear receptor subfamily 1 group I member 2 (Homo sapiens) (UniProt O75469). The assay is described as follows: Human pregnane X receptor (PXR) small molecule agonists, qHTS assay (AID 1346982). Further: nearly all actives have a fitted effect of over 35% in size. Further: potency means the concentration at half of the fitted maximal effect. In a few lines: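 Agonist mode qHTS: PXR-Luc HepG2 cells plated 5 hr before DMSO-dissolved compounds were pinned in, cultured 24 hr at 37 C, 5% CO2; ONE-Glo luminescence readout.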

The target in assay [13] is Acetylcholinesterase (Homo sapiens) (UniProt P22303). The assay is described as follows: Acetylcholinesterase (AChE) small molecule antagonists: colormetric cell-based qHTS assay (AID 1347395; calls by dose curve; further: nearly all actives have a fitted effect of over 30% in size; further: potency means the concentration at half of the fitted maximal effect). In a few lines: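 Homogeneous whole-cell format. SH-SY5Y cells seeded overnight, dosed with compound (30 min, 37 C, 5% CO2), then given DTNB/acetylthiocholine cocktail for 90 min at 37 C; colorimetric signal.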

Assay [14] can be described thus: qHTS assay to identify small molecule antagonists of the progesterone receptor (PR) signaling pathway - cell viability counter screen (AID 1346798). Further: series mostly up to about 92 µM; nearly all actives have a fitted effect of over 50% in size. In a few lines:
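CellTiter-Glo luminescence; PR-UAS-bla HEK293T, 3,000 cells/well; compound + R5020, 16 hr, 37C/5% CO2; 30 min RT before read.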

Assay [15] in a line: qHTS assay to identify small molecule agonists of the TGF-beta/Smad signaling pathway - cell viability counter screen (AID 1346829). Further: top concentration of the series differs between compounds; nearly all actives have a fitted effect of over 45% in size. In a few lines:
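Compound-treated SBE-bla HEK 293T cells (5 hr, 37 C) were assessed for viability with CellTiter-Glo in parallel with the reporter read.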

Assay [16] addresses Thyrotropin-releasing hormone receptor (Homo sapiens) (UniProt P34981). The assay is described as follows: qHTS assay to identify small molecule agonists of the thyrotropin-releasing hormone receptor (TRHR) signaling pathway (AID 1346891; calls by dose curve;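 further: HEK293 cells expressing TRHR with calcium dye readout; series mostly up to about 58 µM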). The essentials:
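Compounds were tested as agonists at 15 concentrations, in triplicate, on TRHR-Hek293 cells; calcium-sensitive dye fluorescence was recorded for 3 min following addition.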

Sequence of Nuclear receptor subfamily 1 group I member 2 (Homo sapiens) (O75469 whole entry, looked up): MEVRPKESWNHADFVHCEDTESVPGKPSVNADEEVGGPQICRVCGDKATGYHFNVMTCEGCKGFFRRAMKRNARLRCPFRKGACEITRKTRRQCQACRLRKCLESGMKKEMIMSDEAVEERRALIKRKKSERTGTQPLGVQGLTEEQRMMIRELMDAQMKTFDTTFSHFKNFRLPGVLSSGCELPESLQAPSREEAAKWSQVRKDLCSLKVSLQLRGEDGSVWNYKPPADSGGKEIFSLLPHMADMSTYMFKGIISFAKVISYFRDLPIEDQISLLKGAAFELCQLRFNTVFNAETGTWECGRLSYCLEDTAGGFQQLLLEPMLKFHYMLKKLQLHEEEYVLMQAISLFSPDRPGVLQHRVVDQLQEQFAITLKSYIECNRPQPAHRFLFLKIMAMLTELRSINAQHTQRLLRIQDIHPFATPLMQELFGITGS
Sequence of Acetylcholinesterase (Homo sapiens) (P22303 whole entry, looked up): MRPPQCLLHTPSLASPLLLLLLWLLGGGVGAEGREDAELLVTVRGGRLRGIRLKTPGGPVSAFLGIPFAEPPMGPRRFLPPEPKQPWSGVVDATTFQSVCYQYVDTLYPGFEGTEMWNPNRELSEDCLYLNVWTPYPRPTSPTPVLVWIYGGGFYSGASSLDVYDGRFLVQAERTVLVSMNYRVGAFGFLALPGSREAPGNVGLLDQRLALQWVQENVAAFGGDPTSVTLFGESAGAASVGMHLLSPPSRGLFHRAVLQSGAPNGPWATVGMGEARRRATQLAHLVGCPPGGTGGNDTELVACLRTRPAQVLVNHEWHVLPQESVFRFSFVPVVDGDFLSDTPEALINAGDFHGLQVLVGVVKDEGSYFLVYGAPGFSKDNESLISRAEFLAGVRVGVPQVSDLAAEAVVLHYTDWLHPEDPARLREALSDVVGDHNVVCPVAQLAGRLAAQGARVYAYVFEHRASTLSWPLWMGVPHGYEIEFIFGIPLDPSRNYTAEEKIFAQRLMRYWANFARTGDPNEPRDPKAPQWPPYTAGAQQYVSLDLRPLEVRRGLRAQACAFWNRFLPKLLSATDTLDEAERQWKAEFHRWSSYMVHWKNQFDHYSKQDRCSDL
Sequence of Thyrotropin-releasing hormone receptor (Homo sapiens) (P34981 whole entry, looked up): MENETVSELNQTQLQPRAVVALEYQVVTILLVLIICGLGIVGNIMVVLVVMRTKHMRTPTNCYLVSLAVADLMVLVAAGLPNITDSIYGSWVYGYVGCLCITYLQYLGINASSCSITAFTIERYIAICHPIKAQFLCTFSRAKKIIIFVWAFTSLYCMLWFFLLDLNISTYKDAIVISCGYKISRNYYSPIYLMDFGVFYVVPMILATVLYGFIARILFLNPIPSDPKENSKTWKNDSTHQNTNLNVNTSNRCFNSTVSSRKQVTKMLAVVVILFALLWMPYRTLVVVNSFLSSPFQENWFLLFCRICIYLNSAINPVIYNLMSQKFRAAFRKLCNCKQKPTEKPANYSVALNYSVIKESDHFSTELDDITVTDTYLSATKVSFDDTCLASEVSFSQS
Sequence of Progesterone receptor (Homo sapiens) (P06401 whole entry, looked up): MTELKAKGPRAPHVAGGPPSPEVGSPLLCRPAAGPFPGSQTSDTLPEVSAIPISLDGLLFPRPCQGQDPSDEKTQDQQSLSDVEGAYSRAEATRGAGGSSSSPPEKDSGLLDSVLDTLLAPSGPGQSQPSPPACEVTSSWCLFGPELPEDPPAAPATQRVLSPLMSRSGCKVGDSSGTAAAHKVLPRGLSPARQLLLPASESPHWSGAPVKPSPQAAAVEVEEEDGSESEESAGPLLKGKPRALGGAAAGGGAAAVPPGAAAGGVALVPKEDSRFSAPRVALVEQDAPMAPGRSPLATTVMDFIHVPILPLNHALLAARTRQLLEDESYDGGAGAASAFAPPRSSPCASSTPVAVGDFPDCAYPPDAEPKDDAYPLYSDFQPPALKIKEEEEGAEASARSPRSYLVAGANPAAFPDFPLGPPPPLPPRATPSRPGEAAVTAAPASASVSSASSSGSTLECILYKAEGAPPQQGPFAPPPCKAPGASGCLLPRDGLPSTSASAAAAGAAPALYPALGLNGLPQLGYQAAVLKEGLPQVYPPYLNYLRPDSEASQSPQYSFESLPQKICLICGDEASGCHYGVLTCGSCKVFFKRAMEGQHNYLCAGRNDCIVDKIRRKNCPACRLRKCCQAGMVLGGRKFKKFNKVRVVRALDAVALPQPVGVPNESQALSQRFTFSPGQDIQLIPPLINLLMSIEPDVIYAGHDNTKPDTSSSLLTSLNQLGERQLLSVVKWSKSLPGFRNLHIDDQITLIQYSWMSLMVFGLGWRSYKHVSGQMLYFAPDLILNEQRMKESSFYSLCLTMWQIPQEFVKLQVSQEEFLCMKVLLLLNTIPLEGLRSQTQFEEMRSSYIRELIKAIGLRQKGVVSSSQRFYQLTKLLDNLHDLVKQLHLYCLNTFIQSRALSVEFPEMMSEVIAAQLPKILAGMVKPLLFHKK

Regarding `Nc1cccc2ccccc12`, the Potency entry in assay [1], in assay [2], in assay [3], in assay [4], in assay [6] and in [7] was “inactive” throughout. The Potency entry in assay [8], in assay [9], in assay [10], in [11] and in assay [13] was “inactive” each time. Also, in [5], the outcome was inactive. Also, the Potency in [12] is 48.9 µM (active) and 61.1 µM (active).

As for `C[N+]1(CCF)[C@@H]2CC[C@H]1CC(OC(=O)C(O)(c1ccccc1)c1ccccc1)C2` (stereo partly specified), the Potency result in assay [1], in [2], in assay [14], in [15], in [6] and in [7] was “inactive” each time. For the same compound, the Potency result in assay [8], in assay [9], in assay [11], in [12] and in [13] was “inactive” each time. Besides, the compound was classed as inactive in assay [16].

Consider `C[C@]12CC[C@H]3[C@@H](CCC4=CC(=O)CC[C@@H]43)[C@@H]1CC[C@@H]2OC(=O)CCc1ccccc1`, for which the Potency entry in assay [1], in assay [14], in [4], in assay [15], in assay [7] and in assay [8] was “inactive” throughout. For the same compound, the Potency entry in assay [9], in [10], in assay [11] and in assay [12] was “inactive” throughout. The Potency in assay [2] was 1.5 µM (active). For the same compound, the compound was called inactive in [5].

On to `CC1(C)CC(=O)CC(C)(C)N1[O]`, for which the Potency result in assay [1], in [2], in assay [3], in assay [15], in assay [6] and in assay [7] was “inactive” each time. Further, the Potency entry in assay [8], in [9], in assay [11], in assay [12] and in assay [13] was “inactive” in each case. In addition, the outcome in assay [5] and in assay [16] was inactive.

As for `OC[P+](CO)(CO)CO`, the Potency result in assay [1], in assay [2], in [3], in assay [15], in assay [6] and in assay [7] was “inactive” each time. Besides, the Potency entry in assay [8], in assay [9], in assay [10], in assay [11] and in assay [13] was “inactive” throughout. The outcome in assay [5] and in assay [16] was inactive. In addition, in [12], the Potency is 61.8 µM (active).

For the compound `CCCN(CCC)c1c([N+](=O)[O-])cc(C(C)C)cc1[N+](=O)[O-]`, the Potency entry in assay [1], in assay [2], in [14], in assay [3], in assay [6] and in [7] was “inactive” each time. Besides, the Potency result in assay [8], in assay [9], in [10], in assay [11] and in [13] was “inactive” throughout. Besides, the result in assay [5] was inactive. Moreover, the Potency in assay [12] is 23.8 µM (active).

As for `CCOP(=S)(S)OCC`, the Potency entry in assay [1], in assay [2], in assay [3], in assay [4], in [15] and in [6] was “inactive” in each case. Also, the Potency result in assay [7], in assay [8] and in [9] was “inactive” each time. Besides, the Potency in assay [13] is 16.7 µM (active).

`CCCCCCCCP(=O)(O)O`: the Potency result in [1], in assay [2], in [4], in [15], in assay [6] and in assay [7] was “inactive” in each case. In addition, the Potency entry in [8], in [9], in assay [10], in assay [11], in [12] and in assay [13] was “inactive” throughout. The compound was called inactive in assay [5] and in [16].
